In PubChem BioAssay (NCI):
The panel holds about 83,000 compounds, 20% with a hit somewhere; the sample as a whole holds those more often.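 Treatment: one concentration, 48 hours, 96-well format. Scoring: percent growth, with anything below 10 considered active.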 A number with no mark means an inactive call. Activity calls are given as the source filed them.

What was measured:
Assay in all cases: NCI-60 one-dose screen, 48 h (100 = growth as untreated, 0 = no growth, -100 = all killed)
[1] = tested on: SR leukemia; conditions: 10 µM unless noted
[2] = tested on: RPMI-8226 leukemia; conditions: 10 µM unless noted
[3] = tested on: OVCAR-5 ovarian; conditions: 10 µM unless noted
[4] = tested on: OVCAR-4 ovarian; conditions: 10 µM unless noted
[5] = tested on: SK-OV-3 ovarian; conditions: 10 µM unless noted
[6] = tested on: IGROV1 ovarian; conditions: 10 µM unless noted
[7] = tested on: OVCAR-3 ovarian; conditions: 10 µM unless noted
[8] = tested on: HS 578T breast; conditions: 10 µM
[9] = tested on: NCI/ADR-RES ovarian; conditions: 10 µM unless noted
[10] = tested on: T-47D breast; conditions: 10 µM unless noted
[11] = tested on: BT-549 breast; conditions: 10 µM unless noted
[12] = tested on: MDA-MB-435 melanoma; conditions: 10 µM unless noted
[13] = tested on: SW-620 colon; conditions: 10 µM unless noted
[14] = tested on: MCF7 breast; conditions: 10 µM unless noted
[15] = tested on: HCT-116 colon; conditions: 10 µM unless noted
[16] = tested on: HCC-2998 colon; conditions: 10 µM
[17] = tested on: KM12 colon; conditions: 10 µM unless noted
[18] = tested on: OVCAR-8 ovarian; conditions: 10 µM unless noted

Compound: CC(C)(C)OC(=O)N1CCC(O)[C@@H](O[Si](c2ccccc2)(c2ccccc2)C(C)(C)C)[C@H]1/C=C/c1ccccc1 (stereo not given in full)
- growth [1]: 32.6%
- growth [2]: 25.2%
- growth [3]: 71.5%
- growth [4]: 21.3%
- growth [5]: 56.3%
- growth [6]: 60.6%
- growth [7]: 43.6%
- growth [8]: 55.8%
- growth [9]: 69.3%
- growth [10]: 21.4%
- growth [11]: 63%
- growth [12]: 57.4%
- growth [13]: 50.9%
- growth [14]: 36.6%
- growth [15]: 24.9%
- growth [16]: 44.8%
- growth [17]: 47%

Compound: O=c1nc2c(-c3nc4ccccc4s3)n[nH]n2c2sc3c(c12)CCCC3
- growth [1]: 90.6%
- growth [2]: 94.3%
- growth [3]: 120%
- growth [4]: 115%
- growth [5]: 92.3%
- growth [6]: 101%
- growth [7]: 95%
- growth [8]: 94.3%
- growth [9]: 96.9%
- growth [10]: 78.9%
- growth [11]: 94.1%
- growth [12]: 110%
- growth [13]: 100%
- growth [14]: 89.1%
- growth [15]: 89.1%
- growth [16]: 103%
- growth [17]: 96.7%

Compound: CC(CCCC(=O)O)c1ccoc1 (stereo not given)
- growth [1]: 102%
- growth [2]: 104%
- growth [3]: 105%
- growth [4]: 99.7%
- growth [5]: 95.1%
- growth [6]: 102%
- growth [7]: 105%
- growth [8]: 112%
- growth [9]: 104%
- growth [10]: 89.6%
- growth [11]: 108%
- growth [12]: 107%
- growth [13]: 110%
- growth [14]: 94.1%
- growth [15]: 101%
- growth [16]: 96.7%
- growth [17]: 98.7%

Compound: Cc1ccccc1N1C(c2ccccc2)=NNC12C=CC(=O)C=C2Cl (stereo not given)
- growth [1]: 90.6%
- growth [2]: 109%
- growth [18]: 96.7%
- growth [3]: 87.8%
- growth [4]: 117%
- growth [5]: 90.2%
- growth [7]: 118%
- growth [9]: 98.7%
- growth [10]: 117%
- growth [11]: 106%
- growth [12]: 112%
- growth [13]: 119%
- growth [14]: 98%
- growth [15]: 103%
- growth [16]: 102%
- growth [17]: 110%

Compound: CN(C)C/C=C/C(=O)Nc1cc2c(Nc3ccc(F)c(Cl)c3)ncnc2cc1O[C@H]1CCOC1
- growth [1]: -15.8% (active)
- growth [2]: -20.3% (active)
- growth [18]: -2.55% (active)
- growth [3]: 17%
- growth [4]: 20.1%
- growth [5]: -15.1% (active)
- growth [7]: -14% (active)
- growth [9]: 5.68% (active)
- growth [10]: -6.55% (active)
- growth [11]: -1.8% (active)
- growth [12]: 2.71% (active)
- growth [13]: -22.6% (active)
- growth [14]: 3.59% (active)
- growth [16]: -71% (active)
- growth [17]: -0.867% (active)

Compound: CNC(=O)c1cc(Oc2ccc(NC(=O)Nc3cc(C(C)(C)C)nn3-c3ccc4ncccc4c3)c(F)c2)ccn1
- growth [1]: -8.95% (active)
- growth [2]: 0.22% (active)
- growth [18]: -30.2% (active)
- growth [3]: -3.54% (active)
- growth [4]: -13.6% (active)
- growth [5]: -13.3% (active)
- growth [7]: 1.66% (active)
- growth [9]: -23.1% (active)
- growth [10]: -17.7% (active)
- growth [11]: -38.2% (active)
- growth [12]: -88% (active)
- growth [13]: -0.427% (active)
- growth [14]: -6.46% (active)
- growth [15]: -51.8% (active)
- growth [16]: -31.5% (active)
- growth [17]: -23.8% (active)

Compound: CCN1CCN(c2cc(C)nc(N(CCCNc3ccnc4cc(Cl)ccc34)Cc3ccc4c(c3)OCO4)n2)CC1
- growth [1]: -40.3% (active)
- growth [2]: -49.6% (active)
- growth [3]: 50.2%
- growth [4]: 27.7%
- growth [5]: 72.1%
- growth [6]: 5.03% (active)
- growth [7]: -26.9% (active)
- growth [8]: -27.1% (active)
- growth [9]: 14.2%
- growth [10]: -51.8% (active)
- growth [11]: -42.6% (active)
- growth [12]: -73.7% (active)
- growth [13]: -3.47% (active)
- growth [14]: 4.2% (active)
- growth [15]: 2.67% (active)
- growth [16]: -42.3% (active)
- growth [17]: 29.8%

Compound: C=CCN1C(=O)c2cccc3c(-c4ccc5c(c4)ncn5C4CCCCC4)ccc(c23)C1=O
- growth [1]: 39.8%
- growth [2]: 29.5%
- growth [18]: 49.5%
- growth [3]: 75.3%
- growth [4]: 32.3%
- growth [5]: 73.4%
- growth [7]: 62.4%
- growth [9]: 39.6%
- growth [10]: 11.2%
- growth [11]: 17%
- growth [12]: 39.4%
- growth [13]: 86.3%
- growth [14]: 37.6%
- growth [15]: 32%
- growth [16]: 75.2%
- growth [17]: 49.4%

Compound: O=C(O)c1ccc2c(c1)nc(Nc1cccc(Cl)c1)c1ccncc12
- growth [1]: -11.3% (active)
- growth [2]: 10.6%
- growth [3]: 10.6%
- growth [4]: -2.42% (active)
- growth [5]: -27.1% (active)
- growth [6]: -22.2% (active)
- growth [7]: 2.03% (active)
- growth [9]: 5.81% (active)
- growth [10]: -22.1% (active)
- growth [11]: -5.65% (active)
- growth [12]: 5.4% (active)
- growth [13]: 6.63% (active)
- growth [14]: 5.91% (active)
- growth [15]: 3.79% (active)
- growth [16]: 15.1%
- growth [17]: 11.5%

Compound: Cc1cc(Nc2nc(N[C@@H](C)c3ncc(F)cn3)ncc2Cl)n[nH]1
- growth [1]: 7% (active)
- growth [2]: 89.9%
- growth [18]: 88.1%
- growth [3]: 59.8%
- growth [4]: 91.6%
- growth [5]: 75.3%
- growth [7]: 93.3%
- growth [9]: 87.5%
- growth [10]: 86.5%
- growth [11]: 65.3%
- growth [12]: 77.2%
- growth [13]: 58%
- growth [14]: 63.1%
- growth [16]: 61.4%
- growth [17]: 14.7%

Compound: C[C@H](NC(=O)c1c(N)nn2cccnc12)c1cc2cccc(C#Cc3cnn(C)c3)c2c(=O)n1-c1ccccc1
- growth [1]: 3.42% (active)
- growth [2]: 4.95% (active)
- growth [18]: 28.1%
- growth [3]: 45.1%
- growth [4]: 31.1%
- growth [5]: -1.83% (active)
- growth [7]: 19.9%
- growth [9]: 31.1%
- growth [10]: -22.3% (active)
- growth [11]: 2.12% (active)
- growth [12]: 30.9%
- growth [13]: 13.4%
- growth [14]: 5.42% (active)
- growth [15]: 1.33% (active)
- growth [17]: -14% (active)

Compound: O=C(NOC[C@H](O)CO)c1ccc(F)c(F)c1Nc1ccc(I)cc1F
- growth [1]: 45.7%
- growth [2]: 59.7%
- growth [3]: 9.99% (active)
- growth [4]: 62%
- growth [5]: 46.3%
- growth [6]: 14.1%
- growth [7]: 95.1%
- growth [9]: 59.2%
- growth [10]: 62.2%
- growth [11]: 80.4%
- growth [12]: 33%
- growth [13]: 18.5%
- growth [14]: 93.3%
- growth [15]: 11.5%
- growth [16]: -15.9% (active)
- growth [17]: 24.1%

Compound: CN1CCN(CCOc2cc(OC3CCOCC3)c3c(Nc4c(Cl)ccc5c4OCO5)ncnc3c2)CC1
- growth [1]: 38.7%
- growth [2]: 95.1%
- growth [3]: 29.1%
- growth [4]: 95.8%
- growth [5]: -14.6% (active)
- growth [6]: -15.6% (active)
- growth [7]: 59.3%
- growth [9]: 60.7%
- growth [10]: -14.3% (active)
- growth [11]: 89.2%
- growth [12]: 98.3%
- growth [13]: 110%
- growth [14]: 62.8%
- growth [15]: 35.3%
- growth [16]: 90.7%
- growth [17]: 17.1%

Compound: COc1cc(N2CCC(N3CCN(C)CC3)CC2)ccc1Nc1ncnc(Nc2ccccc2S(=O)(=O)C(C)C)n1
- growth [1]: 12.7%
- growth [2]: 101%
- growth [3]: 98.3%
- growth [4]: 113%
- growth [5]: 87.4%
- growth [6]: 103%
- growth [7]: 105%
- growth [9]: 109%
- growth [10]: 74.7%
- growth [11]: 104%
- growth [12]: 108%
- growth [13]: 100%
- growth [14]: 88.6%
- growth [15]: 88.2%
- growth [16]: 97.3%
- growth [17]: 109%

Compound: Cc1nc(-c2cn3c(n2)-c2ccc(-c4cnn(C(C)(C)C(N)=O)c4)cc2OCC3)n(C(C)C)n1
- growth [1]: 30.1%
- growth [2]: 39.3%
- growth [18]: 32.9%
- growth [3]: 28.8%
- growth [4]: 62.5%
- growth [5]: -22.1% (active)
- growth [7]: 24.5%
- growth [9]: 39.2%
- growth [10]: -9.88% (active)
- growth [11]: 14.9%
- growth [12]: 27.8%
- growth [13]: 44%
- growth [14]: 13.7%
- growth [15]: 20.4%
- growth [17]: 16.2%
